# “And” between values parts separate entries of the source, which are not always exact repeats. Equal values may be shown once. A structure can be active in one record and inactive in another. The source made the active and inactive calls. Entries that show only a call come without a potency. Unless noted, calls come from the whole dose curve; as a rule, active = well fitted curve in the direction sought with a large enough effect in the repeat runs; inconclusive = weak or mixed curves; inactive = no such curve, though single readings can be large; an effect the other way counts as inactive or inconclusive.
# Legend:
# [1] = qHTS assay to identify small molecule antagonists of the thyroid receptor (TR) signaling pathway (AID 743065); note: nearly all actives have a fitted effect of over 55% in size; note: potency is the fitted concentration of half-maximal effect
# Outline: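 GH3.TRE-Luc rat pituitary cells (two TREs driving luciferase) were dosed with compound, then stimulated with 1 nM T3 (final) for 23.5 h at 37 C. ONE-Glo luminescence was the read-out, with CellTiter-Fluor fluorescence as the cytotoxicity counter-screen.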
# [2] = tested on: thyroid hormone receptor (rat, GH3 cells); assay: qHTS assay to identify small molecule agonists of the thyroid receptor (TR) signaling pathway (AID 743066; calls by dose curve)
# [3] = qHTS assay to identify small molecule antagonists of the estrogen receptor alpha (ER-alpha) signaling pathway - cell viability counter screen (AID 743074; calls by dose curve;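 note: HEK293 cells carrying ER-alpha-UAS-bla reporter stimulated with 17beta-estradiol; nearly all actives have a fitted effect of over 45% in size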; note: potency is the fitted concentration of half-maximal effect)
# [4] = qHTS assay to identify small molecule antagonists of the estrogen receptor alpha (ER-alpha) signaling pathway using the BG1 cell line - cell viability counter screen (AID 743081);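 note: compound given together with 17beta-estradiol as the ER stimulus; nearly all actives have a fitted effect of over 45% in size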; note: potency is the fitted concentration of half-maximal effect
# Aromatase (Homo sapiens) = Aromatase (Homo sapiens) (UniProt P11511); assay: qHTS assay to identify aromatase inhibitors (AID 743083); note: nearly all actives have a fitted effect of over 55% in size; note: potency is the fitted concentration of half-maximal effect
# [5] = qHTS assay to identify aromatase inhibitors - cell viability counter screen (AID 743084);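 note: cells stimulated with testosterone during compound exposure; nearly all actives have a fitted effect of over 55% in size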; note: potency is the fitted concentration of half-maximal effect
# [6] = biological target: Aryl hydrocarbon receptor (Homo sapiens) (UniProt P35869); assay: qHTS assay to identify small molecule that activate the aryl hydrocarbon receptor (AhR) signaling pathway (AID 743085); note: nearly all actives have a fitted effect of over 15% in size; note: potency is the fitted concentration of half-maximal effect;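 for activation: HG2L7.5c1 human HepG2 liver cells with stably integrated DRE-driven firefly reporter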
# Outline: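 Compounds were tested in HepG2 hepatocellular carcinoma cells harbouring a stably integrated luciferase gene under control of 20 DREs. Increased reporter signal after 24 h treatment at 37C was taken as AhR activation.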
# [7] = qHTS assay to identify small molecule that activate the aryl hydrocarbon receptor (AhR) signaling pathway - cell viability counter screen (AID 743086); note: nearly all actives have a fitted effect of over 45% in size; note: potency is the fitted concentration of half-maximal effect
# Outline: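 HepG2-AhR-luc (HG2L7.5c1) cells, 4000/well, treated 24 h at 37 C with compound; viability measured as CellTiter-Fluor fluorescence after 30 min in the same wells as the luciferase read.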
# [8] = biological target: Peroxisome proliferator-activated receptor gamma (Homo sapiens) (UniProt P37231); assay: qHTS assay to identify small molecule agonists of the peroxisome proliferator-activated receptor gamma (PPARg) signaling pathway (AID 743094; active = well fitted activation curve with a large enough effect in the signal ratio in the repeat runs, not every such curve was filed as active; inconclusive = weak or mixed curves, or effect the other way; inactive = no such curve, though single readings can be large or run the other way; the % refers to the signal ratio)
# Outline: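 Agonism was assessed in a beta-lactamase reporter system, HEK293H cells with a stably integrated UAS-bla construct under PPARg control; the 17 h treatment at 37C preceded a 1 h room-temperature FRET substrate read.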
# [9] = qHTS assay to identify small molecule antagonists of the peroxisome proliferator-activated receptor gamma (PPARg) signaling pathway - cell viability counter screen (AID 743194); conditions: Potency: co-treated with 50 nM rosiglitazone unless noted; note: nearly all actives have a fitted effect of over 55% in size; note: potency is the fitted concentration of half-maximal effect
# Outline: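 Cytotoxicity counter screen in PPARg-bla HEK293H cells, same wells as reporter assay. Compounds plus 50 nM rosiglitazone (final) for 17 h at 37 C, then viability read by CellTiter-Glo luminescence.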
# [10] = qHTS assay for small molecule agonists of the antioxidant response element (ARE) signaling pathway (AID 743202; active = well fitted activation curve with a large enough effect in the signal ratio in the repeat runs, not every such curve was filed as active; inconclusive = weak or mixed curves, or effect the other way; inactive = no such curve, though single readings can be large or run the other way; the % refers to the signal ratio; note: potency is the fitted concentration of half-maximal effect)
# Outline: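 HepG2 ARE-bla reporter line, 2,000 cells/well; 5 h preincubation 37 C/5% CO2; compound (DMSO) 16 h 37 C; B/G FRET substrate 2 h RT; fluorescence intensity.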
# [11] = qHTS assay for small molecule agonists of the antioxidant response element (ARE) signaling pathway - cell viability counter screen (AID 743203; calls by dose curve; note: nearly all actives have a fitted effect of over 55% in size; note: potency is the fitted concentration of half-maximal effect)
# Outline: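 ATP content via CellTiter-Glo luminescence served as the viability measure. Cells: ARE-bla HepG2, 2,000 per well. Exposure: 16 hrs, 37C/5% CO2.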
# [12] = qHTS assay for small molecule activators of the heat shock response signaling pathway - cell viability counter screen (AID 743209); note: nearly all actives have a fitted effect of over 50% in size; note: potency is the fitted concentration of half-maximal effect
# Outline: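 Compounds dissolved in DMSO were added to overnight-plated HSE-bla HeLa cells and left 5 h at 37 C. Cell viability was quantified by luminescence using CellTiter-Glo.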
# [13] = qHTS assay for small molecule activators of the heat shock response signaling pathway (AID 743210; active = well fitted activation curve with a large enough effect in the signal ratio in the repeat runs, with a control signal flat, not every such curve was filed as active; inconclusive = weak or mixed curves; the % refers to the signal ratio;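 note: HeLa cells with beta-lactamase reporter driven by heat shock elements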)
# Outline: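 Beta-lactamase reporter read-out: FRET substrate fluorescence after 2.5 h at RT, following 5 h compound treatment at 37 C of HeLa cells carrying HSE-driven bla reporter; quantitative HTS format.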
# [14] = qHTS assay to identify small molecule agonists of the peroxisome proliferator-activated receptor delta (PPARd) signaling pathway - cell viability counter screen (AID 743211); note: nearly all actives have a fitted effect of over 55% in size; note: potency is the fitted concentration of half-maximal effect
# Outline: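 Counter screen for cytotoxicity run in parallel with the PPARd reporter screen. Beta-lactamase reporter HEK293H cells exposed to compounds 17 h; ATP-based CellTiter-Glo luminescence quantified viability.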
# [15] = biological target: Peroxisome proliferator-activated receptor gamma (Homo sapiens) (UniProt P37231); assay: qHTS assay to identify small molecule antagonists of the peroxisome proliferator-activated receptor gamma (PPARg) signaling pathway (AID 743191; calls by dose curve; note: nearly all actives have a fitted effect of over 30% in size)
# Outline: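 GeneBLAzer PPARg UAS-bla HEK293H cells, 5 h post-plating, exposed to compounds 17 h at 37C. LiveBLAzer B/G FRET substrate added for 1 h at room temperature; beta-lactamase reporter read by fluorescence intensity.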
# [16] = biological target: Estrogen receptor (Homo sapiens) (UniProt P03372); assay: qHTS assay to identify small molecule antagonists of the estrogen receptor alpha (ER-alpha) signaling pathway (AID 743069; active = well fitted curve in the direction sought with a large enough effect in the signal ratio in the repeat runs, not every such curve was filed as active; inconclusive = weak or mixed curves, or effect the other way; inactive = no such curve, though single readings can be large or run the other way; the % refers to the signal ratio; note: potency is the fitted concentration of half-maximal effect)
# Outline: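 Beta-lactamase FRET fluorescence is read after 2 hr at room temperature with LiveBLAzer B/G substrate. Before that, ER-alpha-bla HEK293 cells sit 4 hr after plating, then receive compound plus 17beta-estradiol and incubate 18 hr at 37C.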
# [17] = biological target: Estrogen receptor (Homo sapiens) (UniProt P03372); assay: qHTS assay to identify small molecule agonists of the estrogen receptor alpha (ER-alpha) signaling pathway (AID 743075; calls by dose curve;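 note: HEK293 GripTite cells with ER-alpha and UAS-driven beta-lactamase reporter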; note: potency is the fitted concentration of half-maximal effect)
# [18] = qHTS assay to identify small molecule antagonists of the estrogen receptor alpha (ER-alpha) signaling pathway using the BG1 cell line (AID 743080; calls by dose curve;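 note: BG1 cells stimulated with 17beta-estradiol alongside compound; nearly all actives have a fitted effect of over 25% in size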; note: potency is the fitted concentration of half-maximal effect)
# Outline: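 Readout is ONE-Glo luminescence, taken 30 min at room temperature after reagent addition, preceded by a CellTiter-Fluor viability read; BG1-Luc-4E2 cells had received compound and 17beta-estradiol for 21.5 h at 37 C.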
# [19] = biological target: Estrogen receptor (Homo sapiens) (UniProt P03372); assay: qHTS assay to identify small molecule agonists of the estrogen receptor alpha (ER-alpha) signaling pathway using the BG1 cell line (AID 743079); conditions: BG1Luc4E2 cells, ERE-luciferase agonist, 22 h; activation: at 70.3 µM (top of the series) unless noted; note: nearly all actives have a fitted effect of over 20% in size; note: potency is the fitted concentration of half-maximal effect
# Sequence of Estrogen receptor (Homo sapiens) (P03372 whole entry, looked up): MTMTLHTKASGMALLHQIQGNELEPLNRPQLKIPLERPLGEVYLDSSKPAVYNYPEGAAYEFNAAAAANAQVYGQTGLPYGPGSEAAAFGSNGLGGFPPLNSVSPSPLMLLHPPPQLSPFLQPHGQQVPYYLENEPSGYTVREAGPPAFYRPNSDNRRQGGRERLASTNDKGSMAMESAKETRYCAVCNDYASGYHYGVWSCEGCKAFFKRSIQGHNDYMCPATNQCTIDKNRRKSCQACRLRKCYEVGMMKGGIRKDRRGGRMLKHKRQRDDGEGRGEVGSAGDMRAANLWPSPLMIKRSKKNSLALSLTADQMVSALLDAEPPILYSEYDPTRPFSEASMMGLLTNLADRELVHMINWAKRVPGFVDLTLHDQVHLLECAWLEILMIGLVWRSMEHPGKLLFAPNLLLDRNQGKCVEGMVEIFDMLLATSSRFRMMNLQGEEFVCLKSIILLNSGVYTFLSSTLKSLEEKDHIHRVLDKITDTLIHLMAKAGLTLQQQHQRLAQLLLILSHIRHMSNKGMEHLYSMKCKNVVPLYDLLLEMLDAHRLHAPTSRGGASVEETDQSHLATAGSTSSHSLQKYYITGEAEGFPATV
# Sequence of Peroxisome proliferator-activated receptor gamma (Homo sapiens) (P37231 whole entry, looked up): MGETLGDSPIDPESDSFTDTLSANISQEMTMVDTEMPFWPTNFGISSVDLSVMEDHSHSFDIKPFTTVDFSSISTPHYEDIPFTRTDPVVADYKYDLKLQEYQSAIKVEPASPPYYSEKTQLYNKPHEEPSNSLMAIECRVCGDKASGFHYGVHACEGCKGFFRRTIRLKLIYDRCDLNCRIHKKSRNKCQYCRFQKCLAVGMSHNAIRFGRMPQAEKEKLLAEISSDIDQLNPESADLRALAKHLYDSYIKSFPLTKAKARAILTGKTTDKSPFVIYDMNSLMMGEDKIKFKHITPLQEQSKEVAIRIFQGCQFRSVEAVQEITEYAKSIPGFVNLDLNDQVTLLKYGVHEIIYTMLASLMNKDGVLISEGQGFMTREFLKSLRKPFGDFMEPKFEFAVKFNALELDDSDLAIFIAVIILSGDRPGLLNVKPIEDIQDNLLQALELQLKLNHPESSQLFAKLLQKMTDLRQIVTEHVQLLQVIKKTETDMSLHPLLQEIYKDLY
# Sequence of Aryl hydrocarbon receptor (Homo sapiens) (P35869 whole entry, looked up): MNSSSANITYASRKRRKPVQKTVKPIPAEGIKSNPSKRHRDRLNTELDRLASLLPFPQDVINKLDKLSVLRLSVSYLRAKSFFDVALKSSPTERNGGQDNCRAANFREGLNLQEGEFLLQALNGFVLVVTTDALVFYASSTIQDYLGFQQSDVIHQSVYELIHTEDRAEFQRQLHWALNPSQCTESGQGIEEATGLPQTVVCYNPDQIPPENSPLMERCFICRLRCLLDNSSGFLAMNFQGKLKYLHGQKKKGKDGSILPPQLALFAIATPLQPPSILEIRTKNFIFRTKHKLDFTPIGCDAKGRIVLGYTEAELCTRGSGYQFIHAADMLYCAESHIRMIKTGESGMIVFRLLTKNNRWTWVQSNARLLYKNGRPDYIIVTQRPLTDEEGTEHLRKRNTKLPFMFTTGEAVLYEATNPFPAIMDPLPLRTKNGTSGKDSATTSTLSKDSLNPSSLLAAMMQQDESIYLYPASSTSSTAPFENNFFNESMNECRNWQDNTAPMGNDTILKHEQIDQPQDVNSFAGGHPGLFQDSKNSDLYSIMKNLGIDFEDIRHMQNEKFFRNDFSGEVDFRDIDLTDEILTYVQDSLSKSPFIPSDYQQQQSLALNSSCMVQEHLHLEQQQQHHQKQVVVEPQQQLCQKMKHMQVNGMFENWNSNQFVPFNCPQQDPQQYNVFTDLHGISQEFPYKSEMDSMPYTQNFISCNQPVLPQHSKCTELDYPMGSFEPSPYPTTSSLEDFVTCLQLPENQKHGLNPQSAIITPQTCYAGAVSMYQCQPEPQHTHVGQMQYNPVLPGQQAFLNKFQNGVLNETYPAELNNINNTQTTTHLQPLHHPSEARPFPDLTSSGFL
# Sequence of Aromatase (Homo sapiens) (P11511 whole entry, looked up): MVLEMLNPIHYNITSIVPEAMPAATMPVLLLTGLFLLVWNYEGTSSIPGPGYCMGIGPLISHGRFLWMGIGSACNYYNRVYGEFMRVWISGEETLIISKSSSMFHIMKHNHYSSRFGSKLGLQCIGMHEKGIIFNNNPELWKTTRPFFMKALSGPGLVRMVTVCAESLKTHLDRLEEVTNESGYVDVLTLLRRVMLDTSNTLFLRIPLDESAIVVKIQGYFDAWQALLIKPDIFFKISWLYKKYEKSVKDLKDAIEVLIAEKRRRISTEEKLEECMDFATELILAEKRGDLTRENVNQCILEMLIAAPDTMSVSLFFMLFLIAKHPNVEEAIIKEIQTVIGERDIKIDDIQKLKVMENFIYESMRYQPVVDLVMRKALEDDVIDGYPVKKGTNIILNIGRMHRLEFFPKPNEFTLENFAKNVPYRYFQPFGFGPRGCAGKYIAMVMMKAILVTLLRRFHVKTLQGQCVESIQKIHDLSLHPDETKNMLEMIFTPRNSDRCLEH
Structure (SMILES),Potency [1],Potency [2],Potency [3],Potency [4],Potency (Aromatase (Homo sapiens)),Potency [5],Potency [6],Potency [7],Potency [8],Potency [9],Potency [10],Potency [11],Potency [12],Potency [13],Potency [14],Potency [15],Potency [16],Potency [17],Potency [18],Potency [19]
CCCCSP(=O)(SCCCC)SCCCC,inactive,inactive,inactive,inactive,inactive,inactive,inactive,inactive,inactive,inactive,inactive,inactive,inactive,inactive,inactive,–,–,–,–,–
NC(=O)CN1CCCC1=O,inactive,inactive,inactive,inactive,inactive,inactive,–,inactive,inactive,inactive,inactive,inactive,inactive,inactive,inactive,inactive,–,–,–,–
C=CC(Cl)CCl (stereo not given),inactive,inactive,inactive,inactive,inactive,inactive,inactive,inactive,inactive,inactive,inactive,inactive,inactive,inactive,inactive,inactive,–,–,–,–
N#Cc1nn(-c2c(Cl)cc(C(F)(F)F)cc2Cl)c(N)c1S(=O)C(F)(F)F (stereo not given),26.6 µM (active) and 19.4 µM (active),inactive,inactive,inactive,33.5 µM (active) and 19.4 µM (active),inactive,inactive,inactive and 30.8 µM (active),inactive,inactive,–,–,inactive,–,22 µM (active) and inactive,inactive,17.5 µM [inconclusive] (active),inactive,7.5 µM (active) and 24.5 µM (active),–
O=S(=O)(O)C(F)(F)C(F)(F)C(F)(F)C(F)(F)C(F)(F)C(F)(F)C(F)(F)C(F)(F)F,51.9 µM (active) and 61.1 µM (active),inactive,inactive,inactive,inactive,inactive,inactive,inactive,inactive,inactive,inactive,27.3 µM (active),inactive,–,inactive,inactive,–,–,–,–
Oc1ccc(Cl)cc1Cc1ccccc1,54.5 µM (active) and 43.3 µM (active),inactive,inactive and 49 µM (active) and 12.4 µM (active),inactive,27.3 µM (active) and 30.9 µM (active),inactive and 30.6 µM (active) and 49.2 µM (active),inactive,inactive,inactive,–,–,68.6 µM (active) and 55.1 µM (active),54.9 µM (active) and 45.4 µM (active) and inactive,–,54.9 µM (active),–,–,–,–,–
O=C1CCCO1,inactive,inactive,inactive,inactive,inactive,inactive,inactive,inactive,inactive,inactive,inactive,inactive,inactive,inactive,inactive,inactive,–,–,–,–
ClCc1ccccn1,inactive,inactive,–,inactive,inactive,inactive,–,inactive,inactive,inactive,inactive,inactive,inactive,inactive,inactive,inactive,inactive,inactive,inactive,inactive
C=CC(=O)OCC(CC)(COC(=O)C=C)COC(=O)C=C,3.15 µM (active) and 4.33 µM (active),inactive,56.4 µM (active) and 54.9 µM (active),79 µM (active) and 54.5 µM (active),4.99 µM (active) and 6.86 µM (active),6.28 µM (active) and 6.86 µM (active),inactive,31.5 µM (active) and 27.3 µM (active),–,28.3 µM (active) and 9.77 µM (active),–,inactive and 61.1 µM (active),3.56 µM (active) and 1.55 µM (active),–,11 µM (active),–,–,22.5 µM [inconclusive] (active) and 9.77 µM [inconclusive] (active),–,–
COP(=O)(NC(C)=O)SC (stereo not given),inactive,inactive,inactive,inactive,inactive,inactive,inactive,inactive,inactive,inactive,inactive,inactive,inactive,inactive,inactive,inactive,–,–,–,–
C[C@]12CC[C@H]3[C@@H](CCC4=CC(=O)CC[C@@H]43)[C@@H]1CC[C@@H]2O,21.1 µM (active) and 13.3 µM (active) and 30.4 µM (active),inactive,inactive,inactive,inactive,inactive,inactive,inactive,inactive,inactive,34.1 µM (active),inactive,inactive,inactive,inactive,–,–,1.34 µM [inconclusive] (active) and 268 nM [inconclusive] (active) and 243 nM [inconclusive] (active),inactive,106 nM (active) and 59.6 nM (active) and 108 nM (active)
COC(=O)Nc1nc2ccccc2[nH]1,5.45 µM (active) and 7.7 µM (active),inactive,inactive,inactive,inactive,inactive,24.3 µM (active),inactive,inactive,–,inactive,inactive,inactive,inactive,inactive,inactive,–,–,–,–
Nc1ncn[nH]1,inactive,inactive,inactive,inactive,inactive,inactive,inactive,inactive,inactive,inactive,inactive,inactive,inactive,inactive,inactive,inactive,–,–,–,–
O=C1C(Cl)=C(Cl)C(=O)c2ccccc21,3.07 µM (active) and 3.44 µM (active),inactive,43.8 µM (active) and 54.9 µM (active),inactive,2.18 µM (active) and 3.86 µM (active),4.34 µM (active) and 27.3 µM (active),17.3 µM (active) and 10.9 µM (active),–,–,39 µM (active) and 11 µM (active),–,68.8 µM (active) and 21.7 µM (active),27.6 µM (active) and 12.3 µM (active),–,19.6 µM (active) and 13.8 µM (active),–,–,–,30.7 µM (active) and 54.5 µM (active),–
COP(=S)(OC)Oc1ccc(Sc2ccc(OP(=S)(OC)OC)cc2)cc1,inactive,inactive,inactive,inactive,inactive,inactive,inactive,inactive,inactive,inactive,inactive,43.3 µM (active) and inactive,inactive,–,inactive,–,21.9 µM [inconclusive] (active),inactive,29.8 µM (active),–

# — PubChem BioAssay (Tox21)
